# Data taken from article PMC5700166.
# Where a chain is given by its changes, count along the chain named.
# Columns and labels:
# Experiment in all cases: protein-binding microarray (PBM); PBM: ~300 nM protein, 6 mM HEPES pH 7.8, 80 mM KCl, 0.5 mM EDTA, 0.5 mM EGTA, 6% glycerol, 35 ng/ul poly-dIdC, 1% milk, 1 h, room temperature; Ap Aiptasia and Nv Nematostella (sea anemones) / Co Capsaspora / Aq Amphimedon (sponge) / Dm Drosophila / Hu human; RHD is the Rel homology domain; high values mean tight binding
# Details in all cases: dsDNA, one strand shown
# GST-Ap-NF-kB RHD = molecular target: T1, GST-Ap-NF-kB RHD (Exaiptasia pallida (Aiptasia), UniProt A0A913YAJ5 2-422)
# T1 sequence: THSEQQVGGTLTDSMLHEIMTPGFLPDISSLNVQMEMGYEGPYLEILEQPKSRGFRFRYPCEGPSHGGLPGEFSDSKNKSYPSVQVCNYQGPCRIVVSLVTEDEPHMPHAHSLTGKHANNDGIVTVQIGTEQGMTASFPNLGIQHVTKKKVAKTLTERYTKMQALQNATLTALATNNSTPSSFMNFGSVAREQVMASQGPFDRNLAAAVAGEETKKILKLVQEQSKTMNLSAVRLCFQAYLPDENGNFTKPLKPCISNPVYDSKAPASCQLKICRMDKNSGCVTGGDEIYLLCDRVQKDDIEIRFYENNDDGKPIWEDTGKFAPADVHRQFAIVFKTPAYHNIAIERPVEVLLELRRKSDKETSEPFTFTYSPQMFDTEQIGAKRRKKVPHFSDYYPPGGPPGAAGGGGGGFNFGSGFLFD
# [1] = molecular target: T2, GST-Nv-NF-kB (Cys allele) (Nematostella vectensis, UniProt E5G601 2-411)
# T2 sequence: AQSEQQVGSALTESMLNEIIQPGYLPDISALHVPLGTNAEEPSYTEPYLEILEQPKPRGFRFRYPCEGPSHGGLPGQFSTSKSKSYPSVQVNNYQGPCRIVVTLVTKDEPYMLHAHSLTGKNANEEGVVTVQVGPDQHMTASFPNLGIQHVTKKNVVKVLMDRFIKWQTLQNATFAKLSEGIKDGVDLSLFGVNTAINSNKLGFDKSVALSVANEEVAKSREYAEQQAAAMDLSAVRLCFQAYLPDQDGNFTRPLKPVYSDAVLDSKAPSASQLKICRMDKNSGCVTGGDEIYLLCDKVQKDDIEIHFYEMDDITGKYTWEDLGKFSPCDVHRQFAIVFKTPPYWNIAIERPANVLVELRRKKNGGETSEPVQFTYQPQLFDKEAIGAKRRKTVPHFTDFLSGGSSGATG
# [2] = molecular target: T3, GST-Nv-NF-kB (Ser allele) (Nematostella vectensis, UniProt A7UNT2 2-411)
# T3 sequence: T2 sequence with Q21R, C66S, S207N, E215Q, V217A, E225K, A268E, D399E
# GST-Co-NF-kB = molecular target: T4, GST-Co-NF-kB (Capsaspora owczarzaki, UniProt F1ARL5 200-546)
# T4 sequence: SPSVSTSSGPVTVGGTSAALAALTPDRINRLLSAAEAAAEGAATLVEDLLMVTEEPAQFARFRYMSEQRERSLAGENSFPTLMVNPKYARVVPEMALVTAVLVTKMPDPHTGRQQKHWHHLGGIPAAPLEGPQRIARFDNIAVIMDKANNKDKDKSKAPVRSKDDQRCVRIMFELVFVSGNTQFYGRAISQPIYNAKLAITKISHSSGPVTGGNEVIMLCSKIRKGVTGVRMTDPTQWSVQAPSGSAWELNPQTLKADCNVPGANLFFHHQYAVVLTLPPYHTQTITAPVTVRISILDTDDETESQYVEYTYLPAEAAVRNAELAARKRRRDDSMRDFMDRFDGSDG
# GST-Dm-Relish = molecular target: T5, GST-Dm-Relish (Drosophila melanogaster, UniProt Q94527 99-473)
# T5 sequence: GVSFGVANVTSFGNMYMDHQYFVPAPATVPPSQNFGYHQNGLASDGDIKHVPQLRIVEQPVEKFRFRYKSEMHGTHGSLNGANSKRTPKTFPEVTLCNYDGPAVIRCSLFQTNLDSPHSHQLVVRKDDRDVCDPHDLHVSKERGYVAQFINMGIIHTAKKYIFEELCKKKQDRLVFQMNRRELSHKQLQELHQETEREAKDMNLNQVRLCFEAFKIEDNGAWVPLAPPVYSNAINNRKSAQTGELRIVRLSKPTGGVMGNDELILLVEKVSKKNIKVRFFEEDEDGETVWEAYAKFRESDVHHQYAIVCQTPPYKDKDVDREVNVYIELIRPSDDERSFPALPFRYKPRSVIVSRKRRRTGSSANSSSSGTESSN
# GST-Aq-NF-kB = molecular target: T6, GST-Aq-NF-kB (Amphimedon queenslandica, UniProt A9Y5G7 2-389)
# T6 sequence: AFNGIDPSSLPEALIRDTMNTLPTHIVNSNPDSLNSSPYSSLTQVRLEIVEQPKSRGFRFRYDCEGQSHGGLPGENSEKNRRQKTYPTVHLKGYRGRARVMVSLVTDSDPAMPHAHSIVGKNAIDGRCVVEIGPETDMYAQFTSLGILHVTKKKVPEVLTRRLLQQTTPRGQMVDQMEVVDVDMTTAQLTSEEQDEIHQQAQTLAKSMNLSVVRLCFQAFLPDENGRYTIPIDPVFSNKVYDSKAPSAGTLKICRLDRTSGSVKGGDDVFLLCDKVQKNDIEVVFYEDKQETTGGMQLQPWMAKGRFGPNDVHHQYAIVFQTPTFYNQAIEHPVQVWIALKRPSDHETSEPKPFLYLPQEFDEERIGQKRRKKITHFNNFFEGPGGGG
# GST-Hu-p50 = GST-Hu-p50 (Homo sapiens, UniProt P19838 7-356)
# GST-Hu-p50, sequence (P19838 7-356): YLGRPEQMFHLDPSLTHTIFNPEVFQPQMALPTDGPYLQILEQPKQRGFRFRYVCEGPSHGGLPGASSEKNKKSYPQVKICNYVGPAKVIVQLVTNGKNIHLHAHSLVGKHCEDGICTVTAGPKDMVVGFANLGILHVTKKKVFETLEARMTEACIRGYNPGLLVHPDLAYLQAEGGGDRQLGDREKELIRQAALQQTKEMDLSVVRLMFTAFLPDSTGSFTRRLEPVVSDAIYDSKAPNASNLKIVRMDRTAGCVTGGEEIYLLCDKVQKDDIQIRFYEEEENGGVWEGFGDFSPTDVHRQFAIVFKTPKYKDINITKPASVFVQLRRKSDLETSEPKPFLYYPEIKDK
Sequence,binding signal (GST-Ap-NF-kB RHD),binding signal [1],binding signal [2],binding signal (GST-Co-NF-kB),binding signal (GST-Dm-Relish),binding signal (GST-Aq-NF-kB),binding signal (GST-Hu-p50)
CCGATTAACATCAGGGGAACCCCTGATGTTAATCGGGTCTTGATTCGCTTGACGCTGCTG,12.5 z-score,11.6 z-score,11.2 z-score,6.69 z-score,10.5 z-score,10.7 z-score,7.08 z-score
CCGATTAACATCAATAACCCCCCTGATGTTAATCGGGTCTTGATTCGCTTGACGCTGCTG,6.33 z-score,5.55 z-score,5.48 z-score,4.7 z-score,8.07 z-score,6.46 z-score,5.76 z-score
CCGATTAACATCAAAACGTCCCCTGATGTTAATCGGGTCTTGATTCGCTTGACGCTGCTG,6.23 z-score,6.41 z-score,6.45 z-score,5.34 z-score,5.03 z-score,6.19 z-score,5.59 z-score
CCGATTAACATCAGGAAGTCCCCTGATGTTAATCGGGTCTTGATTCGCTTGACGCTGCTG,8.63 z-score,8.97 z-score,6.92 z-score,2.68 z-score,8.96 z-score,8.77 z-score,6.94 z-score
CCGATTAACATCAAGGAAATCCCTGATGTTAATCGGGTCTTGATTCGCTTGACGCTGCTG,4.83 z-score,4.91 z-score,2.74 z-score,1.77 z-score,7.71 z-score,5.91 z-score,3.79 z-score
CCGATTAACATCAGGCATCCCCATGATGTTAATCGGGTCTTGATTCGCTTGACGCTGCTG,3.84 z-score,2.84 z-score,3.73 z-score,1.82 z-score,3.01 z-score,2.63 z-score,2.9 z-score
CCGATTAACATCAGGGGTTTCTATGATGTTAATCGGGTCTTGATTCGCTTGACGCTGCTG,5.36 z-score,4.73 z-score,4.67 z-score,1.76 z-score,5.29 z-score,4.5 z-score,5.3 z-score
CCGATTAACATCACGGGAATACCTGATGTTAATCGGGTCTTGATTCGCTTGACGCTGCTG,4.13 z-score,3.29 z-score,2.87 z-score,3.47 z-score,6.3 z-score,5.81 z-score,1.75 z-score
CCGATTAACATCAGGGACTTTCATGATGTTAATCGGGTCTTGATTCGCTTGACGCTGCTG,6.28 z-score,7.24 z-score,7.09 z-score,1.04 z-score,5.59 z-score,6.22 z-score,5.49 z-score
CCGATTAACATCAGGGATTACCCTGATGTTAATCGGGTCTTGATTCGCTTGACGCTGCTG,8.01 z-score,10 z-score,7.06 z-score,2.89 z-score,9.47 z-score,8.71 z-score,4.78 z-score
CCGATTAACATCAAAAAGTCCCGTGATGTTAATCGGGTCTTGATTCGCTTGACGCTGCTG,7.34 z-score,9.76 z-score,8.57 z-score,2.47 z-score,9 z-score,8.05 z-score,6.44 z-score
CCGATTAACATCAAGTATCCCCCTGATGTTAATCGGGTCTTGATTCGCTTGACGCTGCTG,6.69 z-score,5.06 z-score,6.27 z-score,7.27 z-score,4.38 z-score,4.99 z-score,5.34 z-score
CCGATTAACATCACGGGGGGTACTGATGTTAATCGGGTCTTGATTCGCTTGACGCTGCTG,5.05 z-score,3.22 z-score,3.15 z-score,4.54 z-score,3.63 z-score,3.58 z-score,3.25 z-score
CCGATTAACATCAAAATTACCCCTGATGTTAATCGGGTCTTGATTCGCTTGACGCTGCTG,4.94 z-score,6.27 z-score,7.21 z-score,7.33 z-score,5.24 z-score,6.34 z-score,5.3 z-score
CCGATTAACATCAAAACTCCCCCTGATGTTAATCGGGTCTTGATTCGCTTGACGCTGCTG,9.31 z-score,8.47 z-score,9.96 z-score,9.22 z-score,8.02 z-score,7.6 z-score,8.06 z-score
CCGATTAACATCACCCACTCCCCTGATGTTAATCGGGTCTTGATTCGCTTGACGCTGCTG,4.11 z-score,2.69 z-score,3.92 z-score,2.82 z-score,1.47 z-score,3.04 z-score,3.03 z-score
CCGATTAACATCATATTTCCCCATGATGTTAATCGGGTCTTGATTCGCTTGACGCTGCTG,5.95 z-score,7.45 z-score,10.1 z-score,8.62 z-score,2.89 z-score,5.08 z-score,6.08 z-score
CCGATTAACATCAATGGGATTTCTGATGTTAATCGGGTCTTGATTCGCTTGACGCTGCTG,2.83 z-score,2.72 z-score,2.22 z-score,1.38 z-score,5.37 z-score,2.47 z-score,2.6 z-score
CCGATTAACATCAAAATCTCCCCTGATGTTAATCGGGTCTTGATTCGCTTGACGCTGCTG,8.53 z-score,7.57 z-score,8.79 z-score,7.3 z-score,4.44 z-score,6.41 z-score,5.85 z-score
CCGATTAACATCACCGTTTCCCCTGATGTTAATCGGGTCTTGATTCGCTTGACGCTGCTG,6.05 z-score,6.66 z-score,9.86 z-score,7.95 z-score,2.77 z-score,4.66 z-score,5.1 z-score
CCGATTAACATCAAAAAATTCCCTGATGTTAATCGGGTCTTGATTCGCTTGACGCTGCTG,6.84 z-score,10.3 z-score,9.33 z-score,5.79 z-score,8.53 z-score,8.5 z-score,6.48 z-score
CCGATTAACATCAGGCTTTCCCCTGATGTTAATCGGGTCTTGATTCGCTTGACGCTGCTG,6.49 z-score,7.29 z-score,7.71 z-score,4.87 z-score,7.38 z-score,7.22 z-score,4.79 z-score
